Where “and” joins values, the source holds several entries; their conditions need not be identical. Identical values can stand only once. Hit rate of the full screen: of about 5,500 compounds, about 2,000 (36%) were called active. Inconclusive results (about 18%) are left out. Cut-off read from the data, not from the text of the source: active = normalized growth mostly below about 0.91 (no sharp cut-off); inconclusive = no clear call, values can overlap the other calls; inactive = mostly above about 0.92. The list shows a part of the results.
Assay: chemical genetic growth profiling, strain panel (AID 1159580);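 note: tested at 20 µM; growth read once vehicle control cultures reached saturation at 30 °C; 1 = growth at the plate median or of vehicle wells; lower values mean less growth of the strain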
Conditions: S. cerevisiae deletion strains, growth OD

Measured: normalized growth

CC(NCCc1ccc(O)cc1)C(O)c1ccc(O)cc1 (centres undefined)
inactive: locus YAL021C, strain ccr4, hits give low values 0.997 | locus YAL030W, strain snc1, hits give low values 1.01 | locus YBL061C, strain skt5, hits give low values 0.991 | locus YBR009C, strain hhf1, hits give low values 1.04 | locus YBR021W, strain FUR4, hits give low values 0.962 | locus YBR023C, strain chs3, hits give low values 0.989 | locus YBR171W, strain sec66, hits give low values 0.994 | locus YBR229C, strain ROT2, hits give low values 0.988 | locus YBR231C, strain swc5, hits give low values 1.01 | locus YBR279W, strain paf1, hits give low values 0.978 | locus YCL011C, strain gbp2, hits give low values 0.991 | locus YCL016C, strain dcc1, hits give low values 0.968 | locus YCL029C, strain bik1, hits give low values 0.977 | locus YCL061C, strain MRC1, hits give low values 0.999 | locus YCL069W, strain vba3, hits give low values 0.973 | locus YCR088W, strain abp1, hits give low values 0.997 | locus YDL005C, strain med2, hits give low values 0.983 | locus YDL035C, strain GPR1, hits give low values 0.982 | locus YDL040C, strain nat1, hits give low values 0.99 | locus YDL074C, strain BRE1, hits give low values 0.999 | locus YDL101C, strain DUN1, hits give low values 0.985 | locus YDL134C, strain PPH21, hits give low values 0.977 | locus YDL185W, strain tfp1, hits give low values 0.979 | locus YDL192W, strain arf1, hits give low values 0.982 | locus YDR001C, strain nth1, hits give low values 0.998 | locus YDR069C, strain doa4, hits give low values 1.01 | locus YDR101C, strain arx1, hits give low values 0.997 | locus YDR137W, strain rgp1, hits give low values 0.982 | locus YDR150W, strain NUM1, hits give low values 0.994 | locus YDR159W, strain sac3, hits give low values 1 | locus YDR162C, strain NBP2, hits give low values 0.984 | locus YDR195W, strain ref2 0.99 | locus YDR297W, strain sur2, hits give low values 1.01 | locus YDR318W, strain mcm21, hits give low values 0.986 | locus YDR334W, strain swr1, hits give low values 0.984 | locus YDR335W, strain msn5, hits give low values 0.952 | locus YDR388W, hits give low values 0.981 | locus YDR502C, strain sam2, hits give low values 0.983 | locus YEL003W, strain gim4, hits give low values 0.999 | locus YEL037C, strain rad23, hits give low values 0.954 | locus YEL061C, strain CIN8 (second series), hits give low values 0.989 | locus YEL061C, strain CIN8, hits give low values 0.993 | locus YER015W, strain faa2, hits give low values 0.995 | locus YER016W, strain bim1, hits give low values 0.984 | locus YER110C, hits give low values 0.977 | locus YER111C, strain swi4, hits give low values 0.979 | locus YER155C, strain BEM2 (second series), hits give low values 0.948 | locus YER155C, strain BEM2, hits give low values 0.983 | locus YER167W, strain BCK2, hits give low values 0.983 | locus YFR010W, strain ubp6, hits give low values 0.922 | locus YGL078C, strain dbp3, hits give low values 0.984 | locus YGL086W, strain mad1, hits give low values 0.987 | locus YGL167C, strain pmr1, hits give low values 0.997 | locus YGL173C, strain kem1, hits give low values 1.02 | locus YGL227W, strain vid30, hits give low values 0.993 | locus YGL240W, strain doc1, hits give low values 1.02 | locus YGL248W, strain PDE1, hits give low values 0.996 | locus YGR078C, strain PAC10, hits give low values 1 | locus YGR135W, strain pre9, hits give low values 0.972 | locus YGR229C, strain SMI1, hits give low values 0.989 | locus YGR252W, strain gcn5, hits give low values 0.946 | locus YHR013C, strain ard1, hits give low values 0.953 | locus YHR027C, strain rpn1, hits give low values 1.01 | locus YHR030C, strain SLT2, hits give low values 0.986 and 1 | locus YHR079C, strain IRE1 (second series), hits give low values 0.979 | locus YHR079C, strain IRE1, hits give low values 1.01 | locus YHR094C, strain hxt1, hits give low values 0.978 | locus YHR129C, strain ARP1, hits give low values 0.986 | locus YHR200W, strain rpn10, hits give low values 0.985 | locus YIL066C, strain RNR3, hits give low values 0.99 | locus YIL073C, strain SPO22, hits give low values 0.946 | locus YIL125W, strain kgd1, hits give low values 0.99 | locus YIR030C, strain dcg1, hits give low values 0.983 | locus YJL092W, strain hpr5, hits give low values 0.973 | locus YJL095W, strain BCK1 (second series), hits give low values 0.998 | locus YJL095W, strain BCK1, hits give low values 1.03 and 1.02 | locus YJL115W, strain asf1, hits give low values 0.975 | locus YJL129C, strain trk1, hits give low values 0.973 | locus YJL134W, strain LCB3, hits give low values 0.99 | locus YJL154C, strain vps35, hits give low values 0.983 | locus YJL164C, strain tpk1, hits give low values 0.987 | locus YJL166W, strain qcr8, hits give low values 1.03 | locus YJL168C, strain set2, hits give low values 0.983 | locus YJL187C, strain SWE1 (second series), hits give low values 1 | locus YJL187C, strain SWE1, hits give low values 0.998
active: locus YAL026C, strain drs2, hits give low values 0.504 | locus YDR392W, strain spt3, hits give low values 0.189 | locus YGL253W, strain hxk2, hits give low values 0.766 | locus YHR142W, strain chs7, hits give low values 0.812

Reference: PubChem BioAssay AID1159580 (chemical genetic matrix, 2015)
